Tau ThT inhib: qHTS for Inhibitors of Tau Fibril Formation, Thioflavin T Binding. recombinant tau K18 P301L, heparin-induced fibrillization, ThT fluorescence. Potency, µM (titrated, usually from 57.4 µM), inactives show top-dose activity, negative = inhibition, most hits filed as inhibitors. hit rate 2.1% among 270,000; active = well fitted curve in the direction sought with a large enough effect; inconclusive = small, poorly fitted or top-dose-only effect, or another doubt; inactive = no such curve, though single readings can be large; an effect the other way counts as inactive or inconclusive; note: nearly all actives have a fitted effect of over 55% in size
Target sequence (P10636 561-689 P618L limits assumed): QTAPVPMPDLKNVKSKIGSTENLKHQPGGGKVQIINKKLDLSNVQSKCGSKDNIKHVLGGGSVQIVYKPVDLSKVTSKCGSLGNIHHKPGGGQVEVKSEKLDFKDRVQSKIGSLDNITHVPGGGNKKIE
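Fibril formation assay: tau K18 P301L at 15 uM with trace Alexa 594 label, heparin inducer 20 uM, pH 7 sodium acetate buffer, 37 C for 6 hr; endpoint ThT signal.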
ALDH1A1 inh: qHTS Assay for Inhibitors of Aldehyde Dehydrogenase 1 (ALDH1A1); Potency, µM (highest dose often 75.3 µM), for the others: at the top dose activity, negative = inhibition, hits mostly inhibitors; hit rate 7.3% among 220,000; Purified ALDH1A1, NADH fluorescence, propionaldehyde substrate; Aldehyde dehydrogenase 1A1 (Homo sapiens), P00352;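 note: plate controls were no enzyme wells and a reference inhibitor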
Target sequence (P00352 whole entry, looked up): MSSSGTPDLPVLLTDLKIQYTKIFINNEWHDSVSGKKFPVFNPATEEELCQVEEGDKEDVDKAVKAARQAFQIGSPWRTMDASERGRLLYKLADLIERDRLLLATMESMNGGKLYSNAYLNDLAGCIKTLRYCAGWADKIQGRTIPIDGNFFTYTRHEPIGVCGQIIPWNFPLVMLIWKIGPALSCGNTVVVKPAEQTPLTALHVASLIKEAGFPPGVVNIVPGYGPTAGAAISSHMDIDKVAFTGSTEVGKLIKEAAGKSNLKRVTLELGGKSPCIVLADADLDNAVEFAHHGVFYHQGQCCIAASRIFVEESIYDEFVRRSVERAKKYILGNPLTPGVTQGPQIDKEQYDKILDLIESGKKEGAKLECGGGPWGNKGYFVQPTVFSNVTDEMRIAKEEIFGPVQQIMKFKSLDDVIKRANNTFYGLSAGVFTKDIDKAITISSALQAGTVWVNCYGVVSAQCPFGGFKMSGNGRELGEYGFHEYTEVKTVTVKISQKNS
HPGD block: qHTS Assay for Inhibitors of HPGD (15-Hydroxyprostaglandin Dehydrogenase); 15-hydroxyprostaglandin dehydrogenase [NAD(+)] (Homo sapiens), P15428; purified HPGD, NADH fluorescence kinetic, PGE2 substrate; Potency, µM, for the others: at the highest dose activity change, negative = inhibition, actives largely listed as inhibitors; hit rate 4.3% among 150,000; AID 894, 2007
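NADH formation kinetics: reaction with 30 uM PGE2 and 1 mM NAD+ (final), 20 nM enzyme, Tris-HCl pH 8 with Tween 20, after 15 min compound preincubation at room temperature. Fluorescence change, last versus first of five reads.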
Tau FP inhib: qHTS for Inhibitors of Tau Fibril Formation, Fluorescence Polarization | AID 1468, 2008 | Potency, µM (doses to about 57.7 µM), for the others: at the top dose activity, negative = inhibition, actives largely listed as inhibitors | K18 P301L tau heparin fibrillization, Alexa594 FP, 6 h | Microtubule-associated protein tau (Homo sapiens), P10636 | hit rate 0.39% among 280,000; active = well fitted curve in the direction sought with a large enough effect; inconclusive = small, poorly fitted or top-dose-only effect, or another doubt; inactive = no such curve, though single readings can be large; an effect the other way counts as inactive or inconclusive; note: nearly all actives have a fitted effect of over 55% in size
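Quantitative HTS format: compounds meet 15 uM recombinant K18 P301L tau and Alexa 594-tau tracer in 100 mM sodium acetate pH 7; 20 uM heparin triggers fibrillization at 37 C over 6 hr; FP gives the signal.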
JMJD2E inh: qHTS Assay for Inhibitors of Human Jumonji Domain Containing 2E (JMJD2E); hit rate 1.6% among 230,000; Potency, µM (series often up to 57.1 µM), for the others: at the top dose activity change, negative = inhibition, usual class: inhibitors; JMJD2E catalytic domain, FDH-coupled NADH fluorescence (FDH is formaldehyde dehydrogenase); Lysine-specific demethylase 4E (Homo sapiens), B2RXH2; AID 2147, 2009;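 note: 0% = wells with enzyme and -100% = buffer wells without enzyme; nearly all actives have a fitted effect of over 50% in size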
Tau fluor cs: Counterscreen qHTS for Inhibitors of Tau Fibril Formation, Fluorescence Polarization; tau K18 P301L (four-repeat tau fragment) Alexa594 fluorescence, heparin fibrillization; hit rate 0.93% among 280,000; AID 1463, 2008; Potency, µM (doses to about 57.7 µM), for inactives: top-dose activity change, negative = decrease; active = well fitted curve in the direction sought with a large enough effect; inconclusive = small, poorly fitted or top-dose-only effect, or another doubt; inactive = no such curve, though single readings can be large; an effect the other way counts as inactive or inconclusive; note: nearly all actives have a fitted effect of over 55% in size
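Human K18 P301L tau (15 uM unlabeled plus 0.24 uM Alexa 594-labeled, final) in 100 mM sodium acetate pH 7 was mixed with compound and 20 uM heparin and incubated 6 hr at 37 C.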
* = called active by the depositor; ? = inconclusive; nt = no result shown; [ ] = remark or other dose. Compounds with a hit are over-represented: about 9.9% of the library has one in this group of screens. Unless noted, calls come from the whole dose curve; as a rule, active = well fitted inhibition curve with a large enough effect (not every such curve was filed as active); inconclusive = small, poorly fitted or top-dose-only effect, or another doubt; inactive = no such curve, though single readings can be large or run the other way. Unless noted, % is set by controls: 0 for no effect and ±100 for the full control effect; potency is the fitted concentration of half-maximal effect.

SMILES	Tau ThT inhib	ALDH1A1 inh	HPGD block	Tau FP inhib	JMJD2E inh	Tau fluor cs
O=C(NNC(=S)NC(=O)c1ccco1)c1ccc(NC(=O)c2ccccc2)cc1	?	-13.5%	nt	-1.3%	?	-18.9%
S=C(NCC1CCCO1)Nc1cc(Cl)c(Cl)cc1Cl (stereo unspecified)	3.3%	-4.6%	nt	-9.7%	-6.4%	-19.4%
Cc1c(C(=O)N2CCC(C(=O)Nc3ccc(F)cc3)CC2)sc2nc[nH]c(=O)c12	9.9%	nt	nt	7.2%	nt	5.8%
COc1ccc(OC)c(-c2noc(N3CCN(c4ccc(C(C)=O)cc4)CC3)n2)c1	?	nt	nt	7.3%	nt	-17.7%
C=C(C)C(=O)C1CCCCC1	0.4%	1.7%	-9.9%	-2.6%	10.6%	4.5%
CC1CC(C)CN(c2cc(N(C)CCO)c([N+](=O)[O-])c3nonc23)C1 (stereo unspecified)	?	11.2µM*	nt	-2.9%	-2.4%	3.9%
COc1ccc(NC(=O)C2CCCO2)cc1 (stereo unspecified)	-5.3%	5.5%	25.1µM*	2.2%	14.7%	-1.6%
O=[N+]([O-])c1ccc2c(N=Nc3ccc4ccccc4c3O)c(O)cc(S(=O)(=O)O)c2c1	nt	-10.7%[13.5 µM]	2.82µM*	nt	nt	nt
Cn1c(=O)cc(SCC(=O)NCCc2ccc(Cl)cc2)c2cc(Cl)ccc21	-5.2%	nt	nt	1.0%	nt	-17.1%
COc1cc2c(cc1NC(=O)Nc1ccc(F)cc1)oc1ccccc12	-1.6%	0.9%	?	-8.0%	-17.9%	6.31µM*[quencher]
OCCC1CN(Cc2ccon2)CCN1Cc1ccc(F)c(F)c1 (stereo unspecified)	2.4%	-1.2%	nt	11.0%	6.2%	3.1%
Cc1ccc(S(=O)(=O)N/N=C/c2ccc(OC3CSC3)cc2)cc1	-4.7%	-3.4%	-8.6%	-8.0%	-5.4%	-27.7%
CCOC(=O)c1cccc(NC(=O)c2ccc3c(Cl)c4c(nc3c2)CCC4)c1	-15.1%	nt	nt	-12.4%	nt	?
COc1ccc(-c2ccc3c(n2)CCCN3C[C@H](O)CN2CCCc3nc(C)c(C)cc32)cc1	?	?	nt	3.2%[11.6 µM]	nt	-15.9%[11.6 µM]
CC(=O)OCC1=C(C(=O)O)N2C(=O)C(NC(=O)Cc3cccs3)C2SC1 (stereo unspecified)	20µM*	-13.5%	20µM*	?	?	-30.3%
O=C(NC1CCCCC1)C(=S)NCc1ccccc1	-10.6%	-13.7%	nt	-1.1%	0.7%	-10.8%
COc1ccc(CNC(=S)Nc2ccc(S(N)(=O)=O)cc2)cc1	-5.7%	28.2µM*	nt	-2.7%	?	-1.8%
Cc1ccccc1CN1C(=O)C(O)(CC(=O)c2ccncc2)c2ccccc21 (stereo unspecified)	?	0.112µM*	-15.4%	-4.3%	-5.1%	-5.1%
CCOC(=O)CSc1nc2c(c(=O)[nH]c(=O)n2C)n1C/C=C(/C)Cl	1.1%	17.8µM*	20µM*	0.2%	1.8%	1.1%
Cc1ccc(NC(=O)CSc2nn(-c3ccc(Cl)cc3)c(=S)s2)cc1S(=O)(=O)N(C)C	9.7%	14.1µM*	?	10.2%	-11.6%	8.1%
COc1ccccc1CCNC(=O)CCCn1c(=O)c2cccn2c2cccnc21	6.2%	nt	nt	-0.9%	nt	-4.1%
O=C(O)C1=C[C@H](c2ccc(F)cc2)C[C@H](OCCCCO)O1	-5.9%	nt	nt	1.9%	?	-0.5%
COC(=O)C1=C(C)NC(=S)NC1/C=C/c1ccccc1 (stereo unspecified)	3.0%	1.12µM*	nt	1.8%	7.6%	-3.7%
O=C1Oc2ccccc2C(=O)/C1=C/N1CCN(c2ccccc2F)CC1	0.7%	17.8µM*	nt	1.6%	1.7%	-0.2%
Cc1nn(-c2ccccc2Cl)c(Cl)c1/C=N/Nc1cccc(C(=O)O)c1	?	?	12.6µM*	6.4%	?	-27.3%
SMILES	Tau ThT inhib	ALDH1A1 inh	HPGD block	Tau FP inhib	JMJD2E inh	Tau fluor cs
CCCCSC1=N/C(=C/c2ccsc2)C(=O)N1c1ccccc1	?	?	-25.2%	-10.3%	93.3%	-22.0%
COc1ccc(O)c(/C=N/Nc2nc3ccccc3[nH]2)c1	14.1µM*	5.5%	nt	6.6%	-12.6%	?
O=C(NCc1cccc(Br)c1)C1CC(c2ccccc2C(F)(F)F)=NO1 (stereo unspecified)	-5.3%	nt	nt	6.0%	3.4%	-7.3%
O=c1oc2cc(Oc3ccc(C(F)(F)F)cc3[N+](=O)[O-])ccc2c2c1CCC2	-6.5%	15.8µM*	?	3.7%	?	-7.2%
CN(C(=O)c1cccc(COc2ccc(Cl)cc2Cl)c1)c1ccccc1	?	?	17.8µM*	0.2%	-10.4%	-10.0%
Cc1ccc(C(=O)CN(C(=O)c2ccc(Cl)c(Cl)c2)N2C(=O)C3CCCCC3C2=O)cc1 (stereo unspecified)	-18.3%	11.2%	-12.4%	-3.9%	0.2%	-16.5%
CS(=O)(=O)N1CCN(c2ccc([N+](=O)[O-])c(NCc3ccccc3)c2)CC1	?	-11.3%	-22.9%	5.8%	1.2%	-22.4%
CCN(CC)S(=O)(=O)c1ccc(N2CCOCC2)c(NC(=O)CCC2CCCCC2)c1	-1.1%	1.58µM*	?	1.3%	-8.7%	-2.6%
Oc1ccc(O)c(-c2cnns2)c1	?	?	1.41µM*	6.5%	-7.1%	-18.4%
O=C(O)/C=C/C(=O)Nc1cccnc1	-0.4%	?	0.2%	1.3%	?	-0.9%
COc1ccc(N=C2C(=O)N3CCCc4cccc2c43)cc1	3.6%	0.0355µM*	-20.2%	-2.9%	1.7%	0.0%
Oc1c(Cl)cc(Cl)c2c1NCCC2	14.1µM*	5.01µM*	-10.0%	?	?	?
O=C(c1ccncc1)N1CCC2(CCN(Cc3ccncc3)CC2)CC1	nt	-8.2%	-3.2%	nt	nt	nt
N#CC1=C(S)N(c2ccccc2)C(c2ccco2)NC1=O (stereo unspecified)	4.1%	-2.9%	nt	-11.7%	2.6%	-9.7%

High-throughput results deposited in PubChem BioAssay by National Center for Advancing Translational Sciences (NCATS).
